Test [1] can be described thus: qHTS assay to identify small molecule antagonists of the estrogen receptor alpha (ER-alpha) signaling pathway using the BG1 cell line in the presence of 0.1 nM 17-beta-estradiol - cell viability counter screen (AID 1259241). Also: nearly all actives have a fitted effect of over 40% in size. The procedure, abridged: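 Cytotoxicity counter-screen: live-cell protease activity measured by fluorescence (30 min reagent step) in the same wells. Cells were VM7Luc4E2 with endogenous ER-alpha and ERE-driven luciferase, treated 22 hr at 37C alongside 0.1 nM 17beta-estradiol final.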
For orientation: In qHTS, concentration-response curves come from the screen itself.

Test [2] has as its target Estrogen receptor (Homo sapiens) (UniProt P03372). The experiment in a line: qHTS assay to identify small molecule antagonists of the estrogen receptor alpha (ER-alpha) signaling pathway using the BG1 cell line in the presence of 0.1 nM 17-beta-estradiol (AID 1259244). Also: nearly all actives have a fitted effect of over 50% in size. An outline of the steps:
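Reporter is a stably transfected luciferase under four estrogen responsive elements in VM7Luc4E2 cells expressing native full-length ER-alpha; inhibition of 0.1 nM (final) 17beta-estradiol-driven signal over 22 h is read by luminescence.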

Test [3] can be described thus: qHTS assay to identify small molecule HDAC inhibitors (AID 1259364).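 Also: wild-type HCT-116 cells with endogenous class I/II HDAC activity; top concentration of the series differs between compounds; nearly all actives have a fitted effect of over 45% in size.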 An outline of the steps:
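Quantitative high-throughput format: overnight-seeded HCT-116 cells got compounds for 2 hr at 37C; HDAC-Glo I/II reagent added, 30 min RT, luminescence measured.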

Test [4] in a line: qHTS assay to identify small molecule HDAC inhibitors - cell viability counter screen (AID 1259365). Also: series mostly up to about 92 µM; nearly all actives have a fitted effect of over 50% in size. The procedure, abridged: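 CellTiter-Glo luminescence (30 min, room temperature) reported viability after a 2 h compound exposure at 37 C. Cells: wild-type HCT-116, 1,500 per well, seeded the night before.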
Test [5] is described as follows: qHTS assay to identify small molecule agonists of the sonic hedgehog signaling (Shh) pathway - cell viability counter screen (AID 1259366). Also: nearly all actives have a fitted effect of over 50% in size. Also: potency is read from the fitted curve at half-maximal effect. An outline of the steps:
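Cytotoxicity counter screen: CellTiter-Fluor reagent added after 23 h compound exposure, then 1 h at 37C and fluorescence read. Cells were 3T3 Gli1-Luc, seeded 2,000 per well and dosed 4 h post-plating.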

Test [6] in a line: qHTS assay to identify small molecule antagonists of the sonic hedgehog signaling (Shh) pathway - cell viability counter screen (AID 1259367). Also: nearly all actives have a fitted effect of over 55% in size. Also: potency is read from the fitted curve at half-maximal effect. The procedure, abridged: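 Tox21 library chemicals were tested on a Gli1-Luc NIH/3T3 clone (2,000 cells/well) stimulated by conditioned medium; viability was quantified as fluorescence from CellTiter-Fluor reagent added at 23 hr.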
The nature of test [7]: qHTS assay to identify small molecule agonists of the sonic hedgehog signaling (Shh) pathway (AID 1259368; calls by dose curve;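 also: NIH/3T3-derived 3T3Gli1-Luc cells carrying a stable Gli1-driven firefly luciferase reporter; series mostly up to about 92 µM; nearly all actives have a fitted effect of over 15% in size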). The procedure, abridged: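 Quantitative high-throughput format using a Gli1-driven firefly luciferase reporter line derived from NIH/3T3 cells. After a 24 hr compound treatment at 37 C and 5% CO2, luminescence reported Gli1 response element activity.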
Test [8] in a line: qHTS assay to identify small molecule antagonists of the sonic hedgehog signaling (Shh) pathway (AID 1259369; calls by dose curve; also: nearly all actives have a fitted effect of over 45% in size; also: potency is read from the fitted curve at half-maximal effect). The procedure, abridged:
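Stable Gli1-Luc reporter NIH/3T3 clone; quantitative HTS in stimulated mode with conditioned medium. Luminescence measured after 24hr compound treatment at 37 C.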

Test [9] can be described thus: qHTS assay to identify small molecule agonists of the androgen receptor (AR) signaling pathway in the presence of an antagonist - cell viability counter screen (AID 1259379). Also: nearly all actives have a fitted effect of over 25% in size. Also: potency is read from the fitted curve at half-maximal effect.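 As to activity change, negative = cytotoxicity: MDA-kb2 human breast cancer cells carrying an MMTV luciferase reporter; series mostly up to about 92 µM.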 The procedure, abridged: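 Nilutamide-containing (3.0uM final) MDA-kb2 cultures, 3,000 cells/well, were treated with compounds across 15 concentrations. After 16 hr at 37C with no CO2, cell viability was determined by CellTiter-Fluor fluorescence in the luciferase assay wells.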

Test [10] in a line: qHTS assay to identify small molecule agonists of the estrogen receptor beta (ER-beta) signaling pathway - cell viability counter screen (AID 1259380). Also: nearly all actives have a fitted effect of over 30% in size. Also: potency is read from the fitted curve at half-maximal effect. The procedure, abridged: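 Steps: plate ER-beta-UAS-bla HEK293T cells, rest 6 hr; add compounds in DMSO; incubate 16 hr at 37C, 5% CO2; add FRET substrate 2 hr; add CellTiter-Glo, wait 30 min at room temperature; read luminescence.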

For test [11], the target named is Estrogen receptor (Homo sapiens) (UniProt P03372). The experiment in a line: qHTS assay to identify small molecule agonists of the estrogen receptor alpha (ER-alpha) signaling pathway in the presence of an antagonist (AID 1259383; calls by dose curve; also: top concentration of the series differs between compounds; nearly all actives have a fitted effect of over 15% in size). The procedure, abridged:
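Readout was ERE-driven luciferase luminescence in VM7Luc4E2 cells, which express full-length ER-alpha endogenously. Compounds were tested at 15 concentrations for 22hr alongside 10.0nM ICI-182,780 (final concentration).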

Test [12] in a line: qHTS assay to identify small molecule agonists or antagonists of the thyroid stimulating hormone receptor (TSHR) signaling pathway - wild type cell line counter screen (AID 1259384; calls by dose curve). An outline of the steps: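 Wild-type Hek293 cells, 800/well, 18 h at 37C, then compound with Ro20-1724 for 30 min RT. cAMP by HTRF (cAMP-d2/anti-cAMP cryptate), 1 h RT, fluorescence read. 15 concentrations, triplicates.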

Test [13] has as its target Thyrotropin receptor (Homo sapiens) (UniProt P16473). The experiment in a line: qHTS assay to identify small molecule antagonists of the thyroid stimulating hormone receptor (TSHR) signaling pathway (AID 1259385; calls by dose curve; also: nearly all actives have a fitted effect of over 20% in size; also: potency is read from the fitted curve at half-maximal effect). An outline of the steps: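 TSHR-HEK293 cells (800/well) plated 18 h, then compounds with Ro20-1724 and TSH at 1.5 ng/mL final, 30 min at room temperature. cAMP quantified by HTRF (cAMP-d2/anti-cAMP-cryptate, 1 h); 15 concentrations in triplicate.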

Test [14] addresses Androgen receptor (Homo sapiens) (UniProt P10275). Description: qHTS assay to identify small molecule antagonists of the androgen receptor (AR) signaling pathway using the MDA cell line in the presence of 0.5 nM R1881 (AID 1259243). Also: nearly all actives have a fitted effect of over 50% in size. Also: potency is read from the fitted curve at half-maximal effect. An outline of the steps:
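Antagonist mode quantitative HTS in MDA-kb2 MMTV-luciferase cells, agonist R1881 at 0.5 nM final, 16 hr exposure at 37C and 0% CO2, luminescent detection.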

For test [15] the target is unchanged. The experiment in a line: qHTS assay to identify small molecule agonists of the androgen receptor (AR) signaling pathway in the presence of an antagonist (AID 1259381; calls by dose curve; also: nearly all actives have a fitted effect of over 15% in size). An outline of the steps: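 Reporter-gene luminescence from MDA-kb2 cells exposed 16hr at 37C (0% CO2) to 15-point compound titrations with 3.0uM final nilutamide as AR antagonist.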
Test [16] is described as follows: qHTS assay to identify small molecule antagonists of the estrogen receptor beta (ER-beta) signaling pathway - cell viability counter screen (AID 1259382). Also: nearly all actives have a fitted effect of over 55% in size. Also: potency is read from the fitted curve at half-maximal effect. As to activity change, negative = cytotoxicity: series mostly up to about 92 µM. The procedure, abridged: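 Viability is scored by CellTiter-Glo luminescence (30 min, room temperature) in ER-beta-UAS-bla HEK293T wells already read for reporter fluorescence. Compound exposure lasts 16 hr at 37C alongside 1nM 17-beta-estradiol in charcoal-stripped serum medium.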

Test [17] can be described thus: qHTS assay to identify small molecule antagonists of the androgen receptor (AR) signaling pathway using the MDA cell line in the presence of 0.5 nM R1881 - cell viability counter screen (AID 1259242). Also: nearly all actives have a fitted effect of over 45% in size. The procedure, abridged: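 qHTS format. MDA-kb2 (MMTV-luc, AR/GR responsive) + cpd + 0.5 nM R1881 final, 16 hr 37C/0% CO2 → CellTiter-Fluor 30 min → fluorescence intensity.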

Test [18] in a line: qHTS assay to identify small molecule phospholipidosis (PLD) inducers (AID 1259344; active = well fitted curve in the direction sought with a large enough effect; an effect the other way counts as inactive or inconclusive). The procedure, abridged:
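Image-based: LipidTOX Red pit count/intensity per well and per cell; HepG2, 24 h compound at 37 C, PFA fixation, Hoechst counterstain.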

Test [19] addresses Estrogen receptor beta (Homo sapiens) (UniProt Q92731). The experiment in a line: qHTS assay to identify small molecule agonists of the estrogen receptor beta (ER-beta) signaling pathway (AID 1259377; active = well fitted activation curve with a large enough effect in the signal ratio in the repeat runs, not every such curve was filed as active; the % refers to the signal ratio). The procedure, abridged:
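Ratiometric beta-lactamase FRET read-out came after 2 h substrate loading at room temperature. It followed 16 h compound treatment at 37C of GripTite HEK293T cells carrying a UAS-bla reporter, plated in 2% charcoal-stripped FBS medium.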

For test [20] the target is unchanged. Description: qHTS assay to identify small molecule antagonists of the estrogen receptor beta (ER-beta) signaling pathway (AID 1259378; active = well fitted inhibition curve with a large enough effect in the signal ratio in the repeat runs, not every such curve was filed as active; the % refers to the signal ratio). An outline of the steps: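 ER-beta-UAS-bla HEK293T cells in 2% charcoal-stripped FBS medium treated with compound plus 1nM final 17-beta-estradiol for 16 hr at 37C. Beta-lactamase reporter read by FRET substrate fluorescence after 2 hours at room temperature.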

Values joined by “and” are separate entries in the source; they are usually repeats but may differ in a detail not shown here. Equal entries are not always repeated. Unmarked numbers belong to inactive results. Records with an inconclusive call do not appear. Active and inactive are the calls of the source. Unless noted, calls follow the shape of the dose curve; as a rule, active = well fitted curve in the direction sought with a large enough effect in the repeat runs; inconclusive = weak or mixed curves; inactive = no such curve, though single readings can be large; an effect the other way counts as inactive or inconclusive.
% is scaled to controls: 0 for no effect and ±100 for the full control effect.

Estrogen receptor beta (Homo sapiens), sequence (Q92731 whole entry, looked up): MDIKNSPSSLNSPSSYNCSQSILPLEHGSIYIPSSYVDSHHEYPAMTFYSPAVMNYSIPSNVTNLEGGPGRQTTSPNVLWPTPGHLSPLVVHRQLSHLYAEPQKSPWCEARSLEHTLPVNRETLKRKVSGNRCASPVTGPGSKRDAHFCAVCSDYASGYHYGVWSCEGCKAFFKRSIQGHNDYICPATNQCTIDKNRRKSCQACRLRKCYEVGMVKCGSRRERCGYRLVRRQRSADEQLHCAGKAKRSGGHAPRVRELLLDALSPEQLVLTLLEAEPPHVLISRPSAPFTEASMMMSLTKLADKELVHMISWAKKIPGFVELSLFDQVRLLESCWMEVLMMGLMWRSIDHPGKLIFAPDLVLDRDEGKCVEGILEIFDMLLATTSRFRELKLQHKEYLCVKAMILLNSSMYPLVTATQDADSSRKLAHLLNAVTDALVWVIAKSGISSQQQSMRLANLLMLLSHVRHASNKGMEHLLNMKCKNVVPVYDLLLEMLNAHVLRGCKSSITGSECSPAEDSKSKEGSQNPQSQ
Androgen receptor (Homo sapiens), sequence (P10275 whole entry, looked up): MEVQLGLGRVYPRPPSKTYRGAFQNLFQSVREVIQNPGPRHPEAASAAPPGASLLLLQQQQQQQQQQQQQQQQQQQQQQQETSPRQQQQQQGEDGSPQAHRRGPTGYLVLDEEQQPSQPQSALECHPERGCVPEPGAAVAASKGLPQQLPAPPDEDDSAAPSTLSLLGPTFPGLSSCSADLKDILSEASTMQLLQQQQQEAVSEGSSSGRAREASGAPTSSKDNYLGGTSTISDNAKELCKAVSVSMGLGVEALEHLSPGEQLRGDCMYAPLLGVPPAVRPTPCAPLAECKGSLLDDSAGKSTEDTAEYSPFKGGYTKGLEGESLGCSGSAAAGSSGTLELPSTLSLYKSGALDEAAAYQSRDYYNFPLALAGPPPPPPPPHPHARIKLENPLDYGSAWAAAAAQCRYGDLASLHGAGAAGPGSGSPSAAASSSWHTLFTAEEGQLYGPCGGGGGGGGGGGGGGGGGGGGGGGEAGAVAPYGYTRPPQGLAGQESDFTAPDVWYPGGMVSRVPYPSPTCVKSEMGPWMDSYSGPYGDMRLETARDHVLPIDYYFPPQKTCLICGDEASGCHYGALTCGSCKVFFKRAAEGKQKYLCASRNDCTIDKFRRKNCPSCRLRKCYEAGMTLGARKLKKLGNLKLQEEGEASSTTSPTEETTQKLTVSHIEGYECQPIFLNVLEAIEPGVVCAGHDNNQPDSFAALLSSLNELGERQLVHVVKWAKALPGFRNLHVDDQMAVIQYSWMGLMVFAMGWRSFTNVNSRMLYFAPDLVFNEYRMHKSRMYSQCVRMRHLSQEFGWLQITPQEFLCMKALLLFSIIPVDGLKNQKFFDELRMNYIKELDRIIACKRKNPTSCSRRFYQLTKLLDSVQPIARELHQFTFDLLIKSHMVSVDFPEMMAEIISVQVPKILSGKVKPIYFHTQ
Thyrotropin receptor (Homo sapiens), sequence (P16473 whole entry, looked up): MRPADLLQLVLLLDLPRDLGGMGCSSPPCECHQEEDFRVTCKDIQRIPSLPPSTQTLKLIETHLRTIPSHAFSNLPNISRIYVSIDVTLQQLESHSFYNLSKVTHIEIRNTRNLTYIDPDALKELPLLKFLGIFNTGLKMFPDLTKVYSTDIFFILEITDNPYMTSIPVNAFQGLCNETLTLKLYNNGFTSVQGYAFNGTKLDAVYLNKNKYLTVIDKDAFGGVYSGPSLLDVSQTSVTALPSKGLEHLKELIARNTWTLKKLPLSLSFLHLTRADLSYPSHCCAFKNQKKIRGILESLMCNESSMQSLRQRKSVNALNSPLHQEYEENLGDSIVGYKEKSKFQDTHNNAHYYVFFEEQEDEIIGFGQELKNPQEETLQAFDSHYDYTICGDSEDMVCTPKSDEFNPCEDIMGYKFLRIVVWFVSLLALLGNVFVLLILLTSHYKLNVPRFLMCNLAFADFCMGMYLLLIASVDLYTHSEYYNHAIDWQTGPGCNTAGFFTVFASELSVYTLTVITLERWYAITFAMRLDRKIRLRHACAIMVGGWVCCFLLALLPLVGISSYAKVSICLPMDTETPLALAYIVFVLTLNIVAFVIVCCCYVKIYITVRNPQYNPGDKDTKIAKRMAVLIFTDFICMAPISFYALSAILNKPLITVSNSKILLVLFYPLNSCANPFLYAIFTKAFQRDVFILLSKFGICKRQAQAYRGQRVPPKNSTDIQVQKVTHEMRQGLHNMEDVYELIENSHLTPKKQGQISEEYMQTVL
Estrogen receptor (Homo sapiens), sequence (P03372 whole entry, looked up): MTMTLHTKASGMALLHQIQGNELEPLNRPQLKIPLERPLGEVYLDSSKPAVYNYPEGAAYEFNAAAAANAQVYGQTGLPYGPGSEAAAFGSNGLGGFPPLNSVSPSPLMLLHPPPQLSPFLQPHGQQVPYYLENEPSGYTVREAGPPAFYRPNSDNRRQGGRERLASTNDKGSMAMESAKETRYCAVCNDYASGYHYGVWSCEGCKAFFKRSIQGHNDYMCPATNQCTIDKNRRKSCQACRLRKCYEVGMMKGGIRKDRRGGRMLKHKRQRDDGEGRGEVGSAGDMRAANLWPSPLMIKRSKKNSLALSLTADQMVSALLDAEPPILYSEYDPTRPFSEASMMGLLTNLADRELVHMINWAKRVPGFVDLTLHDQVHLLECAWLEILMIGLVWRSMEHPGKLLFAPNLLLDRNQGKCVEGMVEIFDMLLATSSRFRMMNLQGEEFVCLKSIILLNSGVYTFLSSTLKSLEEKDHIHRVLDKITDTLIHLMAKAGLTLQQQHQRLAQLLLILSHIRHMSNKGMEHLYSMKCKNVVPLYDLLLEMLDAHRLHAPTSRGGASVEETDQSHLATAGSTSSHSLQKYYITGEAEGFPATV

Regarding `O=C(O)C(F)(F)C(F)(F)C(F)(F)C(F)(F)C(F)(F)C(F)(F)C(F)(F)C(F)(F)F`, the Potency entry in test [1], in test [2], in test [3], in [4], in test [5] and in test [6] was “inactive” in each case. For the same molecule, the Potency entry in test [7], in [8], in test [9], in [11] and in [13] was “inactive” each time. Besides, the Potency in [10] was 12.2 µM (active). Further, the molecule was called inactive in [12].
Take `Nc1c(Br)cc(Br)c2c1C(=O)c1ccccc1C2=O`: the activity change, negative = cytotoxicity in test [1] was -0.0291% [at 19 µM]; in test [4], -8.35% [at 19 µM]; in test [9], -5.97% [at 19 µM]; in test [10], -3.72% [at 19 µM]; in test [16], 0.853% [at 19 µM]. Also, in test [14], the activity, negative = inhibition was -15.1% [at 19 µM]. Moreover, the activity change, negative = inhibition in test [2] was 16.5% [at 19 µM]; in test [3], -14.9% [at 19 µM]; in [8], -1.9% [at 19 µM]; in test [13] it was -1.61% [at 19 µM]. The viability change, negative = cytotoxic in test [6] is -3.04% [at 19 µM]. Also, the activity change in test [7] was 9.18% [at 18.9 µM, active compounds read high]. Besides, the activation is 0.208% [at 19 µM] in test [15] and 1.8% [at 19 µM] in test [11]. The cAMP activity change in [12] is 2.44% [at 18.9 µM].
In the case of `CC(C)(C)NCC(O)c1cc(Cl)c(N)c(C(F)(F)F)c1` (configuration not stated), the Potency result in [17], in test [14], in test [2], in test [3], in test [7] and in [8] was “inactive” throughout. The Potency entry in test [9], in test [10], in test [15], in test [16], in [11] and in [13] was “inactive” each time. Besides, the call in [18] was inactive. In addition, the figures for the Potency in test [5] and in test [6] were 7.5 µM (active) and 9.44 µM (active), respectively.
`COP(=O)(OC)OC(Br)C(Cl)(Cl)Br` (configuration not stated): the Potency result in test [1], in test [2], in test [3], in test [4], in test [5] and in test [6] was “inactive” throughout. In addition, the Potency result in test [7], in test [19], in test [20], in test [9], in test [10] and in [15] was “inactive” each time. The Potency entry in test [16], in test [11] and in test [13] was “inactive” throughout. Further, the Potency in [14] is 61.2 µM (active) and 61.1 µM (active); in test [8], 12.2 µM (active). Also, the molecule was called inactive in [12].
For the molecule `O=[N+]([O-])/C=C/c1ccccc1`, the Potency result in test [1], in test [3], in test [6], in test [7] and in test [16] was “inactive” in each case. Further, the Potency in test [5] is 5.54 µM (active) and 10.9 µM (active); in test [9] it was 44 µM (active) and 68.6 µM (active); in [13], 27.8 µM (active) and 21.7 µM (active). In test [12], the molecule was called inactive.
For `Cc1cnc(C2=NC(C)(C(C)C)C(=O)N2)c(C(=O)O)c1` (configuration not stated), the Potency entry in test [1], in test [14], in [2], in test [3], in test [5] and in [6] was “inactive” in each case. Moreover, the Potency result in test [7], in test [8], in [19], in test [20], in test [9] and in test [10] was “inactive” each time. Besides, the Potency result in test [15], in test [16], in test [11] and in [13] was “inactive” throughout. In test [12], the outcome was inactive.
`C[C@H]1[C@@H]2Cc3ccc(O)cc3[C@@]1(C)CCN2C`: the Potency result in test [1], in test [3], in test [4], in test [5], in [6] and in test [19] was “inactive” each time. The Potency entry in [20], in test [9], in test [10] and in test [13] was “inactive” in each case. Also, the outcome in [18] and in test [12] was inactive.
On to `CC(C)c1ccc(OP(=O)(Oc2ccc(C(C)C)cc2)Oc2ccc(C(C)C)cc2)cc1`, for which the Potency entry in test [1], in test [2], in test [3], in test [5], in test [6] and in test [7] was “inactive” in each case. Besides, the Potency result in test [9], in [11] and in test [13] was “inactive” throughout. For the same molecule, the Potency in test [8] was 13.8 µM (active) and 12.2 µM (active) and 15.3 µM (active); in test [10], 21.8 µM (active) and 27.3 µM (active) and 21.7 µM (active); in [16], 27.5 µM (active) and 30.6 µM (active). Also, the result in test [12] was inactive.
